# Test results from publication PMC5540273 (PLoS ONE, 2017).
# Test system: RAF1
# Details: concentration: 1 μM,replicates: in singlicate; n = 1
# 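Note: KINOMEscan kinase panel screen.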
row,SMILES,%Inh
1,Cl.Cl.NC[C@H](CC1CCCCC1)NC(=O)c1ccc(-c2ccnc3[nH]ccc23)s1 [GSK1581428],0%
2,N#Cc1cccc(C(=O)NC2CCN(c3ccnc(Nc4ccc(F)cc4)n3)C2)c1 (stereo not shown) [GSK1379708],2%
3,c1ccc(Oc2ccc(Nc3ccnc4ccc(-c5ccccn5)cc34)cc2)cc1 [GW407034],19%

# Test system: RET
# Details: concentration: 1 μM,replicates: in singlicate; n = 1
row,SMILES,%Inh
1,O=C(Nc1ccccc1)c1cccc(Oc2ccc3nccn3n2)c1,0%
2,Cc1ccc(CC(=O)N2CCc3cc(-c4cn(C)c5ncnc(N)c45)ccc32)cc1 [GSK2634758],7%
3,COC(=O)c1cccc(NC(=O)NC2CCN(c3ccnc(NCc4ccc(F)cc4)n3)CC2)c1 [GSK1379860],9%
4,Cc1n[nH]c2cc(Nc3ccnc(Nc4cccc(CN5CCOCC5)c4)n3)ccc12 [GW682569],56%
5,CCN1CCN(CCCC(=O)Nc2n[nH]c3nc(-c4ccc(O)cc4)c(Br)cc23)CC1 [SB-731579],23%
6,COc1ccc(Nc2nccc(N3CCC(NC(=O)c4cccc(C#N)c4)C3)n2)cc1 (stereo not shown) [GSK1379730],28%
7,C[C@@H](Oc1cc(-n2cnc3cc(-c4ccncc4)ccc32)sc1C(N)=O)c1ccccc1Cl [GSK479719],36%
8,Cc1nnc(-c2ccc3occ(-c4ccc(S(C)=O)cc4)c3n2)o1 (stereo not shown),0%
9,Cn1cc(-c2cccc3c(N)c(C(N)=O)nnc23)cn1,12%
10,Cl.Nc1n[nH]c2cc(-c3ccccn3)ccc12 [GSK2189892],2%
11,COc1cccc(CNC(=O)NC2CCN(c3ccnc(Nc4cc(OC)c(OC)c(OC)c4)n3)C2)c1 (stereo not shown) [GSK1379765],19%
12,Cc1ccc(C(=O)Nc2ccc(Oc3ccc4nc(NC(=O)C5CC5)cn4c3)c(F)c2)c(=O)n1-c1ccccc1,100%
13,Cc1cccc2c(-c3ccncc3)c(-c3ccc(F)cc3)nn12.Cl [GW461487],18%
14,C[C@@H](Oc1cc(-n2cnc3ccc(-c4ccncc4)cc32)sc1C(N)=O)c1ccccc1Cl [GSK483724],22%
15,CNC(=O)c1ccccc1Nc1nc(Nc2cccc(CS(C)(=O)=O)c2)ncc1C.O=CO [GSK1520489],100%
16,COc1cc2c(Nc3ccc(NC(=O)c4ccccc4)cc3)ncnc2cc1OCCCN1CCOCC1 [GSK301329],79%
17,O=C(Nc1ccc(Oc2ccc3nc(NC(=O)C4CC4)cn3n2)c(F)c1)c1cccn(-c2ccccc2)c1=O,99.9%
18,COc1cc(Nc2nccc(N3CCC(NC(=O)c4cccc(C#N)c4)C3)n2)cc(OC)c1OC (stereo not shown) [GSK1379751],14%
19,CC(C)S(=O)(=O)N1CCN(Cc2ccc3c(c2)nc(NC(=O)c2ccsc2)n3C[C@H](O)c2ccccc2)CC1 [GW635815],44%

row,SMILES,%Inh
1,Cn1ccc2ncnc(Oc3ccc(NC(=O)Nc4cccc(C(F)(F)F)c4)c(F)c3)c21,100%
2,Cc1ccc2c(-c3ccnc(Nc4ccc(C(F)(F)F)cc4)n3)cnn2n1 [GW819776],0%
3,C[C@@H]1CNc2c(sc3ccc4nc(-c5ccncc5)ccc4c23)C(=O)N1,14%
4,Cn1ccc2ncnc(Oc3ccc(NC(=O)Nc4cccc(C(F)(F)F)c4)c(Cl)c3)c21,100%
5,COc1cccc(OC)c1C(=O)Nc1cccc(-c2nn3ccccc3c2-c2ccnc(Nc3cccc(F)c3)n2)c1 [GSK361065],90.1%
6,CN1CCN(CCCNc2nccc(-c3c(-c4ccc(F)cc4)nn4cc(C(N)=O)ccc34)n2)CC1 [GW622475],38%
7,CCCC(=O)Nc1n[nH]c2ncccc12 [SB-601436],0%
8,Cn1ccc2ncnc(Oc3ccc(NC(=O)Nc4cc(C(C)(C)C)on4)c(Cl)c3)c21,100%
9,Cl.c1ccc(Oc2ccc(Nc3ccnc4cc(-c5ccc(CN6CCNCC6)o5)ccc34)cc2)nc1 [GW567142],20%
10,CC(=O)Nc1ccc(-c2cc3ncnc(SCC(=O)O)c3s2)cc1,15%
11,Cc1ccc(Nc2ccnc(Nc3ccc4c(c3)CS(=O)(=O)C4)n2)cc1O.Cl [GW579362],100%
12,COc1cccc(C2=C(Nc3cccc(Cl)c3)C(=O)NC2=O)c1 [SB-341556],37%
13,OCCn1cc(-c2cnc3nnn(Cc4ccc5ncccc5c4)c3n2)cn1,0%
14,Cn1ccc2ncnc(Oc3ccc(NC(=O)Nc4cncc(C(F)(F)F)c4)c(Cl)c3)c21,100%
15,CN(c1cccc(CNc2nc(Nc3ccc4c(c3)CC(=O)N4)ncc2C(F)(F)F)c1)S(C)(=O)=O,85%
16,Cl.Cl.NC[C@H](CC1CCCCC1)NC(=O)c1ccc(-c2ccnc3[nH]ccc23)s1 [GSK1581428],38%
17,N#Cc1cccc(C(=O)NC2CCN(c3ccnc(Nc4ccc(F)cc4)n3)C2)c1 (stereo not shown) [GSK1379708],18%
18,c1ccc(Oc2ccc(Nc3ccnc4ccc(-c5ccccn5)cc34)cc2)cc1 [GW407034],6%
